# Screening results: PubChem BioAssay, National Center for Advancing Translational Sciences (NCATS)
# ELG1 repair inh – qHTS screen for small molecules that inhibit ELG1-dependent DNA repair in human embryonic kidney (HEK293T) cells expressing luciferase-tagged ELG1; HEK293T ELG1-luciferase reporter, luminescence, 16 h; DNA damage induced by 5-fluorouridine; Potency, µM (doses to about 46.1 µM), without a hit: at the highest dose activity change, negative = inhibition, hits mostly inhibitors; 330,000 compounds, 2.3% hits; AID 504467, 2011; note: potency is the fitted concentration of half-maximal effect; nearly all actives have a fitted effect of over 55% in size
#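 In this reporter screen, reduction of luminescence relative to DMSO vehicle indicated activity. Compounds and 5-fluorouridine were added together to 2,000 cells per well, incubated for 16 hr at 37 °C, then developed with ONE-Glo.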
# TDP1 cell CPT – qHTS for Inhibitors of human tyrosyl-DNA phosphodiesterase 1 (TDP1): qHTS in cells in presence of CPT | chicken DT40 Tdp1-/-;hTDP1 cells + 20 nM CPT, ATP luminescence, 48 h | Potency, µM (top dose mostly 46.2 µM), for the others: top-dose activity change, negative = growth inhibition, usual class: inhibitors | 420,000 compounds, 12% hits | AID 686979, 2013; note: potency is the fitted concentration of half-maximal effect; nearly all actives have a fitted effect of over 55% in size
#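 Chicken DT40 Tdp1-/- cells stably complemented with human TDP1 were seeded at 400 cells/well in medium containing 20 nM camptothecin, exposed to pin-transferred compounds, and grown at 37 °C for at least 48 hr. Viability was read as ATP luminescence.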
# Giardia killer – Small Molecules that selectively kill Giardia lamblia: qHTS. Giardia lamblia trophozoite viability. activity change, % at 7.66 µM, hits read low. 340,000 compounds, 0.15% hits; in the data active = activity change below about -80%; inconclusive = between about -30% and that limit;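 note: parasites exposed to compound for two days anaerobically before the ATP read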
#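 Media and compound were dispensed first, then trophozoites at 100 cells/well; plates sat 48 hrs at 37 deg C without oxygen before ATP luminescence reagent was added and read after 15-30 min at room temperature.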
# TDP1 inh – qHTS Assay for Inhibitors of Tyrosyl-DNA Phosphodiesterase (TDP1); Tyrosyl-DNA phosphodiesterase 1 (Homo sapiens), Q9NUW8; recombinant TDP1, AlphaScreen DNA substrate cleavage; Potency, µM (doses to about 130 µM), inactives show top-dose activity change, negative = inhibition, most hits filed as inhibitors; 350,000 compounds, 0.28% hits; AID 485290, 2010; note: potency is the fitted concentration of half-maximal effect; nearly all actives have a fitted effect of over 40% in size
# Target sequence (Q9NUW8 whole entry, looked up): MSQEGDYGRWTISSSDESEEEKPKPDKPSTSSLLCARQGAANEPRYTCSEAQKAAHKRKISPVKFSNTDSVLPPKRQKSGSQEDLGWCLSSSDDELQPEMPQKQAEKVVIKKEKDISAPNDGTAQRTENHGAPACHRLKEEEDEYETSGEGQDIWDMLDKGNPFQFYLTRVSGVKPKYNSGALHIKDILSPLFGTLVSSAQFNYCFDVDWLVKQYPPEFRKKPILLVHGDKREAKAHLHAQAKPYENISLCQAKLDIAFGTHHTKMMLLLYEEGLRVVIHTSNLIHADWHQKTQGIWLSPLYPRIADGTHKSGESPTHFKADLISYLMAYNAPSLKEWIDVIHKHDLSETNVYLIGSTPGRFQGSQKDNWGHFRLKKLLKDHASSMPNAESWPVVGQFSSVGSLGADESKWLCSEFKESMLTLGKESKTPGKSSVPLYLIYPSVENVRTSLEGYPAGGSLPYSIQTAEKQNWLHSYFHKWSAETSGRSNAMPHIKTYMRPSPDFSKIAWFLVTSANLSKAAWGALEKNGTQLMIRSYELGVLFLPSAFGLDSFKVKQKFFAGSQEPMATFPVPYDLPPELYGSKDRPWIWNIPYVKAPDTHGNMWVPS
#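 E. coli-derived human Tdp1, 1 nM final. Cpd preinc 15 min RT; substrate 15 nM final, 5 min RT; AS bead mix 10 ug/ml final, 10 min RT. Signal loss = tyrosine-FITC cleavage. No-enzyme wells = max signal.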
# DT40 TDP1 no CPT – qHTS for Inhibitors of human tyrosyl-DNA phosphodiesterase 1 (TDP1): qHTS in cells in absence of CPT; DT40 Tdp1-/- hTDP1 cells, no CPT, ATP luminescence, 48 h; Potency, µM (series often up to 46.2 µM), inactives show at the highest dose activity change, negative = growth inhibition, actives largely listed as inhibitors; 420,000 compounds, 15% hits; AID 686978, 2013; note: potency is the fitted concentration of half-maximal effect; nearly all actives have a fitted effect of over 55% in size
#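 Chicken DT40 Tdp1-/- cells complemented with human TDP1, screened without camptothecin (DMSO vehicle only), 400 cells/well. Compounds pin-transferred, cells incubated at 37 °C for at least 48 hr. Growth read as ATP-dependent luminescence (CellTiter-Glo, 30 min at RT).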
# IL-1B inflam inh – qHTS for Inhibitors of Inflammasome Signaling: IL-1-beta AlphaLISA Primary Screen; AID 743279, 2014; THP-1 LPS/ATP IL-1B secretion, AlphaLISA, 16 h; hits give low values; activity change, % at 57.5 µM; 360,000 compounds, 4.7% hits; in the data active = activity change below about -50%; inconclusive = mostly about -30% to -49%
#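 Secreted IL-1B measured by AlphaLISA bead assay after 16 h compound exposure of THP-1 cells; compounds (final up to 57.5 uM) added 1 h before LPS (250 ng/mL) and ATP (1.25 mM) stimulation; lower signal means less secretion.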
# * = called active by the depositor; i = inactive; ? = inconclusive; . = not tested or not shown; [ ] = remark or other dose. Sampled rows, rich in hits. Any-hit rate of the full collection: about 19%. Unless noted, calls come from the whole dose curve; as a rule, active = well fitted curve in the direction sought with a large enough effect; inconclusive = small, poorly fitted or top-dose-only effect, or another doubt; inactive = no such curve, though single readings can be large; an effect the other way counts as inactive or inconclusive. % is set by controls: 0 for no effect and ±100 for the full control effect.
SMILES,ELG1 repair inh,TDP1 cell CPT,Giardia killer,TDP1 inh,DT40 TDP1 no CPT,IL-1B inflam inh
O=C(c1cccc(F)c1)N1CCC2(CCCN(c3ncccn3)C2)CC1,.,-9%,.,.,?,.
CC(=O)Nc1ccc(-c2cc(N)n(-c3ccccc3)n2)cc1,?,-20%,5,1%,-23%,-5
CN1CCN(C(=O)c2ccc3c(c2)N(Cc2ccc(Cl)cc2)C(=O)c2ccccc2S3(=O)=O)CC1,.,-29%,.,3%,?,.
Cn1c(=N)n(CC(=O)c2ccc(Br)s2)c2ccccc21,?,26µM*,-2,-2%,18µM*,-95*
CCOc1ccc(C(c2c(NC(=O)c3ccccc3)sc(C)c2C)N2CCN(CCO)CC2)cc1 (centres undefined),-6%,21µM*,-8,-3%,18µM*,-67*
CCOc1ccccc1NC(=O)C1CCCN(S(=O)(=O)c2ccc3c(c2)C(C)(C)C(=O)N3C)C1 (centres undefined),-1%,18µM*,-16,.,?,-4
COc1ccc(C(=O)NC2CC2)cc1OC1CCN(Cc2ccccc2)CC1,-4%,3%,-1,0%,5%,i
COc1ccc(NC(=O)c2cc(-c3ccc(F)cc3OC(C)C)n[nH]2)cn1,.,?,.,.,23µM*,39
C=CCOC(=O)C(C(C)=O)C(NC(=O)OC)c1ccc2ccccc2c1 (centres undefined),.,.,.,10%[21 µM],.,.
COc1ccc(CNc2ncc(-c3ccc(F)cc3)n2C)c2ccccc12,-14%,23µM*,37,.,16µM*,-82*
Cc1ccc2cccc(NC(=O)C(C)(C)Oc3ccc(Br)cc3)c2n1,.,.,.,-2%,.,.
COc1nc2ccccc2cc1-c1noc(-c2cccnc2)n1,13%,.,.,3%,.,.
CC1(C)O[C@@H]2[C@@H](CO[C@@]3(COS(N)(=O)=O)OC(C)(C)O[C@@H]23)O1,.,-29%,.,6%,-27%,.
CCCCn1c(N)c(N(CCOC)C(=O)c2cc(-c3ccccc3Cl)nc3ccccc23)c(=O)[nH]c1=O,5%,-2%,2,10%[0.505 µM],1%,-11
CCOc1ccc2[nH]c3c(NCC(C)C)ncnc3c2c1,?,?,7,.,26µM*,?
Cc1cccc(N2C(=O)CSC23C(=O)N(CC(=O)NCCc2ccccc2)c2ccccc23)c1 (centres undefined),.,?,.,1%,?,.
CCCCN(CCCC)CC(O)CN(c1cc([N+](=O)[O-])ccc1OC)S(=O)(=O)c1ccccc1 (centres undefined),5%,?,0,4%,15µM*,.
O=C(CCS(=O)(=O)c1ccc(Cl)cc1)Nc1nnc(-c2cccs2)o1,-3%,16µM*,4,0%,16µM*,-17
O=C(COC(=O)c1cccc(OC(F)F)c1)Nc1ncccn1,13%,12%,-8,45µM*,-11%,23
CCOc1ccc(NCc2ccccc2OCc2cccc(F)c2)cc1,?,?,-7,4%,?,-54*
COC(=O)c1[nH]c(=O)c2ccccc2c1O,16%,2.6µM*,-4,2%,0%,-1
COc1ccc(NC(=O)CSc2ccc(-c3ccco3)nn2)cc1OC,-20%,16µM*,34,4%,10µM*,i
CC(=O)c1c(C)nc2ccccn12,7%,-13%,3,0%,8%,-5
O=C(Cc1ccccc1)N/N=C/c1cc(Br)cc(Cl)c1O,?,3.7µM*,-6,11%,2.3µM*,?
COc1ccc(O)c(/C=N/NC(=O)c2ccc(OCc3cccc(Br)c3)cc2)c1,3.7µM*,4.6µM*,9,-14%,5.8µM*,92
SMILES,ELG1 repair inh,TDP1 cell CPT,Giardia killer,TDP1 inh,DT40 TDP1 no CPT,IL-1B inflam inh
C/C(=N\NC(=O)COc1ccc(C#N)cc1)c1ccccc1OC(F)F,-10%,-21%,-3,8%,?,-1
CCCC[C@@H]1CN=C(N)N1CC(C)(C)C,.,?,-19,.,23µM*,14
CCN(CC)c1ccc(S(=O)(=O)N2CCOCC2)cc1NC(=O)CNCc1ccccc1,-27%,?,6,4%,21µM*,-22
O=C(/C=C/c1ccccc1)N1CCN(CCN2C(=O)c3cccc4cccc(c34)C2=O)CC1,10µM*,7.3µM*,-26,5%,7.3µM*,-25
C=CCNc1nc(-c2cc3ccccc3o2)cs1,?,-20%,-9,7%,-18%,-95*
CC(OC(=O)c1ccc(S(=O)(=O)NCc2ccco2)cc1)C(=O)Nc1ncc(Cl)cc1Cl (centres undefined),4%,?,-7,.,-34%,-8
NC(=O)CC(NC(=O)c1cccc(Br)c1)c1ccc(N2CCC(Br)CC2)c([N+](=O)[O-])c1 (centres undefined),-2%,21µM*,-8,.,?,1
CCC[N+](C)(C)c1ccc(/C=C/c2ccnc3ccccc23)cc1,.,0.025µM*,.,.,0.18µM*,.
CC(C)CCCCCCCCCCCCC(=O)NCC(=O)NC1C(C)OC(Nc2ncnc3nc[nH]c23)C(O)C1O (centres undefined),.,0.021µM*,4,.,0.033µM*,-93*
CCOc1ccc(N2C(=O)CS(=O)(=O)C23C(=O)N(Cc2cccc(Cl)c2)c2ccccc23)cc1 (centres undefined),.,?,.,2%,?,.
CCn1c(=O)n(CC)c2cc(N3CCCC3)c(NC(=O)c3cc(Br)ccc3OC)cc21,?,?,-8,10%,?,-14
